# An excerpt weighted towards active compounds, which were near 0.84% of everything screened.
# NCOA2 inhibitor: inhibits human steroid receptor coactivator 2. 370,000 tested, 0.17% active. Q15596. HEK293 GAL4-SRC2 luciferase reporter, luminescence. inhibition, % at 9 µM. AID 651957;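 active = inhibition above the mean inhibition of all tested compounds plus 3 SD, set per campaign, cut at about 52% in these data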;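 also: 0% = DMSO treated cells and 100% = cells given Gossypol at 36 µM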
# SRC1 inh: inhibitors of human steroid receptor coactivator 1 (SRC1); AID 588354; 360,000 tested, 0.12% active; HEK293 GAL4-SRC1 luciferase reporter, luminescence; inhibition, % at 3.6 µM; Q15788;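 active = inhibition above the campaign mean plus 3 SD, with each screening campaign given its own cutoff, cut at about 60% in these data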;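 also: 0% = DMSO treated cells and 100% = gossypol at 36 µM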
# SRC3 inh: inhibitors of human steroid receptor coactivator 3 (SRC3). AID 588352. 360,000 tested, 0.17% active. inhibition, % at 3.6 µM. Q9Y6Q9. HEK293 GAL4-SRC3 luciferase reporter, luminescence;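 active = inhibition above a per-campaign cutoff, the mean of all compounds plus 3 SD, cut at about 60% in these data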;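 also: 0% = DMSO-treated cells and 100% = gossypol-treated cells at 36 µM; higher means less SRC3-driven luciferase light from the GAL4 reporter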
# COUP-TFII inh: blocks human COUP-TFII nuclear receptor | P24468 | HEK293T NGFI-A luciferase reporter, luminescence | inhibition, % at 8.6 µM | 370,000 tested, 0.7% active;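 active = inhibition above a per-plate cutoff, mean inhibition of test wells between control levels plus 3 SD, cut at about 38% in these data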;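 also: cells cotransfected with COUP-TFII expression vector driving the NGFI-A reporter; 0% = median of COUP-TF2 test wells and 100% = reporter-only cells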
# Target sequence (P24468 whole entry, looked up): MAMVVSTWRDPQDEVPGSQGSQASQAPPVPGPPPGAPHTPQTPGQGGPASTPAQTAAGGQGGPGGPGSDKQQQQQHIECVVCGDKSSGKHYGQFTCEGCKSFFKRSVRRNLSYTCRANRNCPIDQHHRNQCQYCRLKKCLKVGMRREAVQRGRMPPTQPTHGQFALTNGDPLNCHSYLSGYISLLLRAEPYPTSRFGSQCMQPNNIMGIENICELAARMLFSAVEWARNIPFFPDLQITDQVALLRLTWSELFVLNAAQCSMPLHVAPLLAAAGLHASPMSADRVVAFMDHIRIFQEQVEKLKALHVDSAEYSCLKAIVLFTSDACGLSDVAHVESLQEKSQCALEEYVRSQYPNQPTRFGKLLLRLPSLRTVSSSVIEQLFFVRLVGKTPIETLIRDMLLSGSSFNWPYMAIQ
# NR5A2 inv ag: inverse agonists of human LRH-1 (NR5A2); 360,000 tested, 0.13% active; O00482; AID 602396; HEK293T StAR-luciferase reporter, LRH-1 transfected, 24 h; inhibition, % at 3.6 µM;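 active = inhibition above the mean inhibition of all tested compounds plus 3 SD, cut at about 73% in these data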;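 also: 0% = DMSO wells and 100% = reporter-only cells lacking LRH-1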
# VP16 Luc counter: VP16 inhibition counter-screen for COUP-TFII; 2,500 tested, 25% active; AID 687007; HEK293 Gal4-VP16 luciferase reporter, luminescence; inhibition, % at 8.5 µM; shares compounds with COUP-TFII inh; in the data active = inhibition above about 13%
# NR2F2 inh conf: confirmation of human COUP-TFII (NR2F2) inhibitors; shares compounds with COUP-TFII inh; HEK293 NGFI-A luciferase reporter, luminescence; inhibition, % at 8.5 µM; 2,500 tested, 45% active; AID 687008;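 active = mean inhibition over three repeats above a set limit taken from the earlier primary screen, cut at about 38% in these data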;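 also: 100% = cells given the luciferase reporter alone without the COUP-TF2 vector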
# * hit, by the source's call; x = no result given.
SMILES,NCOA2 inhibitor,SRC1 inh,SRC3 inh,COUP-TFII inh,NR5A2 inv ag,VP16 Luc counter,NR2F2 inh conf
Cc1c(C)n(Cc2ccccc2)c2ncnc(Cl)c12,38,18,29,45*,25,10,42*
C=CCNc1nc(-c2sc(NC(C)=O)nc2C)cs1,-21,-53,-28,-36,13,x,x
O=C(C1CCCN(S(=O)(=O)c2cccc3nsnc23)C1)N1CCc2ccccc2C1 (centres undefined),32,-9,-7,41*,-15,-6,2
CC(=O)c1cccc(NS(=O)(=O)c2ccc(C(=O)Nc3ccccc3)cc2)c1,20,-17,31,49*,27,12,48*
O=S1(=O)CC(N2CCN(Cc3ccccc3F)CC2)CN1Cc1cn(Cc2ccc(C(F)(F)F)cc2)nn1 (centres undefined),16,x,x,60*,16,-6,14
Cc1ccc(-n2c(C)c([N+](=O)[O-])c3ccc(O)c(CN(C)C)c32)cc1,36,49,42,43*,-10,14*,21
CN(Cc1ccc(OC(F)F)cc1)C(=O)c1cccc(S(=O)(=O)N2CCN(c3ccccc3)CC2)c1,24,9,23,67*,28,13*,55*
CN(C)CCCNS(=O)(=O)c1ccc(NC2CCCCCC2)c([N+](=O)[O-])c1,14,9,12,53*,25,5,39*
C=CCN(c1ccccc1OC)S(=O)(=O)c1ccc(Cl)c(C(=O)Nc2ccc(N3CCOCC3)cc2)c1,3,15,28,43*,21,4,25
CCOC(=O)N1CCN(C(=O)C(C)N(c2ccc(Oc3ccccc3)cc2)S(C)(=O)=O)CC1 (centres undefined),-10,3,4,1,9,x,x
COCC(=O)NCC1CCN(C(=O)C(=O)c2cccs2)CC1,5,x,x,-10,x,x,x
Cc1cc(C)cc(Nc2nc(-c3ccc(S(=O)(=O)N4CCCC4)cc3)cs2)c1,10,19,30,13,20,x,x
CN(Cc1ccc(Cl)cc1Cl)C(=O)C1CC(=O)N(Cc2ccco2)C1 (centres undefined),16,-7,-6,8,20,x,x
Cc1cc(C)c(C)c(S(=O)(=O)N2CCN(c3ncnc4ccccc34)CC2)c1C,-10,5,-12,13,-3,x,x
Cc1nc(Oc2ccccc2)c2oc3ccccc3c2n1,-28,-21,2,2,-13,x,x
COC(=O)c1ccc2nc(Nc3nc4c(F)cc(F)cc4s3)sc2c1,53*,55,60,66*,62,26*,82*
Cc1cc(C)c(S(=O)(=O)NCc2ccncc2)c(C)c1,17,12,9,60*,36,4,54*
COC(=O)c1cccc(-c2noc(-c3ccccc3F)n2)c1,-30,-133,-107,-23,-193,x,x
Cc1ccnc(OC(C(=O)O)C(OCc2ccccc2)(c2ccccc2)c2ccc(C(F)(F)F)cc2)n1 (centres undefined),-30,8,35,47*,19,6,14
NC1=C(Br)C(=O)c2ncccc2C1=O,75*,83*,88*,81*,95*,92*,93*
COCCN1CCN(c2cc(-c3ccccc3)nc3cc(-c4cccc(F)c4)nn23)CC1,30,-1,2,47*,23,-6,-3
COc1ccc(-n2c(-c3ccc(Cl)cc3)c[n+]3c2CCCCC3)cc1,24,2,12,29,10,x,x
COc1ccc(C(=O)Nc2ccc(S(=O)(=O)N3CCOCC3)cc2)cc1,3,-39,8,1,13,x,x
Cc1ccc(C(=O)Nc2ccc(CC(=O)O)cc2)o1,-2,-12,-8,3,8,x,x
CCOC(=O)c1cccc(NS(=O)(=O)c2ccc(NC(C)=O)cc2)c1,44,39,34,39*,16,7,22
SMILES,NCOA2 inhibitor,SRC1 inh,SRC3 inh,COUP-TFII inh,NR5A2 inv ag,VP16 Luc counter,NR2F2 inh conf
CCCN1CCCCC(NC(=O)c2cccs2)C1=O (centres undefined),2,x,x,-4,x,x,x
CC(=O)N[C@@H](C)CCc1ccc(Oc2ccc(OC(C)C)nc2)cc1,x,x,x,39*,x,-32,1
CC(C)Oc1ccc(/C=C(\C#N)C(=O)NC2CC2)cc1,-81,-38,-48,82*,-21,-95,-37
Clc1ccc(-n2ncc3c(N4CCCCCC4)ncnc32)cc1,70*,81*,80*,92*,79*,80*,100*
O=c1cc(CSc2nnc(-c3cccs3)n2Cc2ccccc2)nc2sc3ccccc3n12,29,0,10,62*,27,-8,15
CSC(C1CCCC1)n1nnc2ccccc21 (centres undefined),-17,-6,5,-14,16,x,x
CCOc1cc(OCC)cc(C(=O)N2CCC[C@@H]2C(=O)N2CCC[C@@H]2C(=O)NCc2ccccc2Cl)c1,10,x,x,3,7,x,x
CC1=C(CO)C(=O)OC([C@@H](C)C2CC[C@H]3C4C[C@H]5O[C@]56[C@@H](O)C=CC(=O)[C@]6(C)C4CC[C@]23C)C1 (some centres undefined),68*,14,20,44*,62,49*,41*
CN1C(=O)[C@@]2(C3=C(CCCC3=O)OC3=C2C(=O)OC2(CCCCC2)C3)c2ccccc21,17,x,x,6,x,x,x
O=C(Nc1ccncc1)c1cccc(S(=O)(=O)N2CCN(c3ccc(F)cc3)CC2)c1,23,22,17,47*,25,7,31
CCOC(=O)c1ccc(NC(=O)C(C)NS(=O)(=O)c2ccc(OC)cc2)cc1 (centres undefined),-12,2,10,-2,5,x,x
CCOC(=O)c1c(C)n(-c2ccc(F)cc2)c2ccc(O)cc12,x,9,5,x,3,x,x
O=C(NCCCc1ccccc1)C1CCN(c2nc(-c3ccc(Br)cc3)cs2)CC1,x,x,x,37*,x,-1,1
COc1cc(SC)ccc1C(=O)Nc1nc2ccccc2[nH]1,95*,93*,92*,100*,93*,96*,108*
NC(=S)NN=C1c2cc(OCCN3CCOCC3)ccc2-c2ccc(OCCN3CCOCC3)cc21,34,73*,55,68*,75*,10,80*
O=S(=O)(c1cc(C(F)(F)F)ccc1Cl)N1CCN(c2ncnc3ccccc23)CC1,34,17,19,42*,32,15*,60*
COCCN(C(=O)CCC(=O)Nc1nccs1)C(C(=O)NC(C)(C)C)c1ccc(C)cc1 (centres undefined),76*,-13,0,60*,-25,-1,-5
COc1ccc(CNC(=O)[C@@H](Cc2ccccc2)NC(=O)[C@H]2O[C@@H](n3cnc4c(=O)[nH]c(N)nc43)[C@H](O)[C@@H]2O)cc1,-7,x,x,-4,x,x,x
CC(=O)N(Cc1cc2c(C)cc(C)cc2[nH]c1=O)C1CCCCC1,-2,-2,20,6,16,x,x
COc1ccc(CCN(C)C(=O)Cc2ccc(-c3ccccc3)cc2)cc1OC,16,3,14,48*,30,4,37
CCOC(=O)c1c(C)nc2ccc(Cl)cc2c1-c1ccccc1,-13,-21,22,4,5,x,x

# Source: PubChem BioAssay
